Several values for one entry are separate records, joined by “and”; a condition that tells them apart may be missing. Equal values may be shown once. Results filed as inconclusive are left out. Activity calls are given as the source filed them. Calls come from the whole dose curve.
Potency is the fitted concentration of half-maximal effect.

This test can be described thus: qHTS assay to identify small molecule agonists of the AP-1 signaling pathway - cell viability counter screen (AID 1159525). Note: nearly all actives have a fitted effect of over 55% in size. Conditions: ME-180 (cervical carcinoma) AP-1-bla cells viability, ATP luminescence, 5 h; series mostly up to 76.8 µM; viability change, negative = cytotoxic: at the top concentration. An excerpt: National Center for Advancing Translational Sciences [NCATS]
NIH Chemical Genomics Center [NCGC]
U.S. Environmental Protection Agency [EPA]
National Institutes of Environmental Health Sciences [NIEHS]
National Toxicology Program [NTP]
U.S. Food and Drug Administration [FDA]
Activator protein-1 (AP-1), a transcription factor, plays an important role in tumor genesis by regulating genes involved in cell proliferation, differentiation, apoptosis, and angiogenesis. AP-1 activity is induced by a complex network of signaling pathways that involves extracellular signals, such as growth factors. The AP-1 protein complex formed from c-Fos and c-Jun binding to the AP-1 response element results in transcriptional activation of genes containing such elements within their promoter.
Low molecular weight molecules have been discovered and developed to modulate various components of these signaling pathways, for example, MAP kinase inhibitors. However, many points of pathway modulation remain untested due to the lack of chemical probes making this signaling locus of general interest.
Using a beta-lactamase reporter-gene under control of the AP-1 response element, a cell-based assay [CellSensor(TM) AP-1-bla ME-180 developed by Invitrogen Corp.] was used to measure EGF-induced signaling. The Tox21 10K library compounds were measured for their ability to positively modulate the action of EC50 EGF on reporter gene activity. Compounds were screened in a 15-pt titration series in 1536-well format. The cytotoxicity of the Tox21 compound library against this cell line was tested in parallel by measuring the intra cellular ATP content in the same wells.
Tox21 Assay Protocol Summary:
2500 cells/5uL in Opti-MEM medium containing 0.5% dialyzed FBS, 0.1 mM NEAA, 1 mM sodium pyruvate and 10 mM HEPES was dispensed into 1536-well black wall/clear bottom plates using a Multidrop dispenser and cells were cultured at 37 degrees Celsius overnight. Next day 23 nL of compounds dissolved in DMSO, positive controls or DMSO were delivered to each well using a pin tool. The plates were incubated at 37 degrees Celsius for 5 hours. 1 uL of LiveBLAzerTM B/G FRET substrate (Solution A+B+C+D) was added to each well using a Flying Reagent Dispenser. After incubated at room temperature for 2.5 hours the plates were measured on an EnVision plate reader at Excitation 405nm, Emission1=460nm and Emission 2=530nm. The %Activity was determined from the ratio of 460nm/530nm.
After the plates were read for Beta-Lactamase assay on Envision; 3 ul Cell Titer Glo (Promega) was added to measure the cytotoxicity and the plates were then incubated at RT in dark for 30 min. The luminescence was read on ViewLux (Perkin Elmer, Shelton, CT) using 6 sec exposure. ViewLux data was expressed as relative luminescence units.
For primary data analysis, raw plate reads for each titration point were first normalized relative to […] EGF control (100%) and DMSO only wells (basal, 0%).
For primary data analysis for viability assay, raw plate reads for each titration point were first normalized Tetra n-octyl ammonium bromide control (-100%) and DMSO (control, 100%).
Regarding `CC(C)(C)CC(C)(C)c1ccccc1O`, the Potency was 43.9 µM (active).

Regarding `CC(NCCC(c1ccccc1)c1ccccc1)c1ccccc1` (stereo not given), the “viability change, negative = cytotoxic” value was -13.3% [at 35.3 µM] (inactive).

Take `Cc1ccc(CCn2c3c(c4cc(Cl)ccc42)CN(C)CC3)cn1`: the “viability change, negative = cytotoxic” value is -1.31% [at 35.3 µM] (inactive).

On to `C/C=C/C=N/NC(=O)c1ccncc1`, for which the “viability change, negative = cytotoxic” value was -0.496% [at 35.3 µM] (inactive).

For the molecule `Cc1c(C)n(Cc2ccccc2)c2ccc(C(=O)OCCN(C)C)cc12`, the “viability change, negative = cytotoxic” value is -14.2% [at 35.3 µM] (inactive).

In the case of `[O]=[Zr]`, the “viability change, negative = cytotoxic” value was -0.16% (inactive).

On to `O=C=NCc1cccc(CN=C=O)c1`, for which the viability change, negative = cytotoxic was -10.1% [at 15.8 µM] (inactive).

For `N[C@@H](CSSC[C@H](N)C(=O)O)C(=O)O`, the viability change, negative = cytotoxic is 3.93% [at 0.29 µM] (inactive).

Take `CC(C)c1ccccc1N`: the “viability change, negative = cytotoxic” value is 10.2% (inactive).

Take `O=S(O)O`: the viability change, negative = cytotoxic is 5.55% [at 15.8 µM] (inactive).

Consider `CC(=O)O[C@@H]1C[C@@H]2CC[C@@]1(C)C2(C)C`, for which the “viability change, negative = cytotoxic” value was -0.872% (inactive).

`Clc1nc2ccccc2s1`: the “viability change, negative = cytotoxic” value is -1.67% (inactive).

`Oc1cc2ccccc2cc1O`: the “viability change, negative = cytotoxic” value is 10% (inactive).

In the case of `CCCCOc1ccc(C(=O)CCN2CCCCC2)cc1`, the “viability change, negative = cytotoxic” value was -11.6% [at 35.3 µM] (inactive).

In the case of `CCN(CC)CCNc1ccc(CO)c2sc3ccccc3c(=O)c12`, the “viability change, negative = cytotoxic” value was -29.4% [at 35.3 µM] (inactive).

Take `O=S(=O)(O)c1cc(S(=O)(=O)O)c2ccc3c(S(=O)(=O)O)cc(S(=O)(=O)O)c4ccc1c2c43`: the viability change, negative = cytotoxic was -1.68% [at 15.8 µM] (inactive).

Regarding `CCCCCCCC(=O)OCC`, the “viability change, negative = cytotoxic” value was -1.41% (inactive).

`CCN(CC)c1cccc(C)c1`: the “viability change, negative = cytotoxic” value is 1.26% (inactive).

As for `Cc1ccc(O)cn1`, the “viability change, negative = cytotoxic” value is -3.65% (inactive).

For the molecule `Clc1ccc(C(c2ccccc2Cl)C(Cl)Cl)cc1` (stereo not given), the Potency was 43.6 µM (active) and 23.9 µM (active).

For `CCCN(CCc1cccs1)[C@H]1CCc2c(O)cccc2C1`, the “viability change, negative = cytotoxic” value is -17.9% [at 35.3 µM] (inactive).

With `CCCOc1sc(C(=O)N2CCC(c3cc(CN)ccc3F)CC2)c(C)c1Br`, the Potency is 44.9 µM (active).

For `COCC(=O)O[C@]1(CCN(C)CCCc2nc3ccccc3[nH]2)CCc2cc(F)ccc2[C@@H]1C(C)C`, the “viability change, negative = cytotoxic” value is -14.5% [at 35.3 µM] (inactive).

For the molecule `CN1CN(C)CN(C)C1`, the “viability change, negative = cytotoxic” value was -9.44% (inactive).

On to `CO[Si](CCC1CCC2OC2C1)(OC)OC` (stereo not given), for which the “viability change, negative = cytotoxic” value was 11.1% (inactive).

`CCC(C)c1cc([N+](=O)[O-])cc([N+](=O)[O-])c1OC(=O)OC(C)C` (stereo not given): the “viability change, negative = cytotoxic” value is 2.15% (inactive).

In the case of `COC(=O)[C@]1(C)CCC[C@@]2(C)[C@H]1CC=C1C=C(C(C)C)CC[C@@H]12`, the “viability change, negative = cytotoxic” value was 7.78% (inactive).

On to `C/C=C/C(=O)C1=C(C)CCCC1(C)C`, for which the “viability change, negative = cytotoxic” value was 14.8% (inactive).

On to `Clc1cccnc1`, for which the “viability change, negative = cytotoxic” value was -4.52% (inactive).

Regarding `COc1cc(C=C2CCC/C(=C\c3ccc(O)c(OC)c3)C2=O)ccc1O`, the Potency was 26.8 µM (active).

In the case of `CCCCCCC(C)OC(=O)COc1nc(F)c(Cl)c(N)c1Cl` (stereo not given), the Potency is 49 µM (active).

Regarding `CCCCN(CCCC)CCC(O)c1cc2c(Cl)cc(Cl)cc2c2cc(C(F)(F)F)ccc12` (stereo not given), the “viability change, negative = cytotoxic” value is -26.1% [at 35.3 µM] (inactive).

On to `CN(C)CCCN1c2ccccc2CCc2ccccc21`, for which the Potency result was “inactive”.

In the case of `CCCCCCCCCCCCCc1ccccc1`, the “viability change, negative = cytotoxic” value was -3.58% [at 35.3 µM] (inactive).

Turning to `CCOC(=O)C1=C(C)NC(C)=C(C(=O)OCC)C1c1ccccc1/C=C/C(=O)OC(C)(C)C`, the Potency is 26.8 µM (active).

`CCCCCCC(C)Nc1ccc(Nc2ccccc2)cc1` (stereo not given): the Potency was 49 µM (active).

For the molecule `CCCCOCC`, the “viability change, negative = cytotoxic” value was 2.18% (inactive).

As to `C=C/C=C/C=C/CCCCC`, the viability change, negative = cytotoxic was 1.06% [at 15.8 µM] (inactive).

As for `Cc1occc1SSc1ccoc1C`, the “viability change, negative = cytotoxic” value was -1.43% (inactive).

Take `O=C(O)CCCCCCC(=O)O`: the “viability change, negative = cytotoxic” value is -2.74% (inactive).
